Laboratory results as given in PMC4552634, “A New Set of Chemical Starting Points with Plasmodium falciparum Transmission-Blocking Potential for Antimalarial Drug Discovery” (PLoS ONE, 2015).
Among all 13,000 compounds or so, about 3,200 (25%) showed an effect of 50% or more. Some of the results follow.

System: P. falciparum stage V gametocytes
Set-up: BacTiter-Glo ATP luminescence viability of purified stage V gametocytes in 384-well plates, per cent inhibition versus DMSO
Conditions: 48 h, 5 µM; inhibitor

Compound | % Inhibition
O=c1cc(NCCCNC2CCCc3c2ccc2ccccc32)[nH]c2ccccc12 (stereo not shown) [TCMDC-139366] | 0.6782%
CCC(NC(=O)c1ccccc1NC(=O)c1ccc(C)cc1)C(=O)OC (stereo not drawn) [TCMDC-124179] | 51.66%
CN(C)C(=O)c1ccc(CN(Cc2ccc3c(c2)OCCO3)Cc2ccc3c(c2)OCO3)cc1 [TCMDC-136612] | -1.47%
CC(C)(C(=O)Nc1ccc(N2CCC3(CCCN(CC4CC4)C3)CC2)c(Cl)c1)c1cccc(C(F)(F)F)c1 [TCMDC-134639] | -12.77%
N=C(N)CCN(Cc1ccccc1)c1ccc(Cl)cc1 [TCMDC-131835] | 9.979%
CCN1CCC(N(CCCCCCc2ccc(C(F)(F)F)cc2)C(=O)Cn2c(CCc3cccc(F)c3F)cc(=O)c3ccccc32)CC1 [TCMDC-141339] | 43.24%
Cc1cccc(S(=O)(=O)Nc2cccc(CCN3CCC(N4CCCCC4)CC3)c2)c1 [TCMDC-134087] | 26.17%
C=C[C@H]1CN2CC[C@H]1C[C@H]2[C@H](OS(=O)(=O)O)c1ccnc2ccccc12 [TCMDC-138341] | 14.93%
C(=NNc1cc(-c2ccccc2)nc2ccccc12)c1cccnc1 [TCMDC-142052] | -23.81%
CC(C)CC1(C(=O)OC(C)(C)C)CC(C(=O)OC(C)(C)C)C(c2cccs2)N1C(=O)c1ccc(C(C)(C)C)cc1 (stereo not drawn) [TCMDC-138807] | 77.31%
O=c1ccccn1CCCC1CCCCN1 (stereo not drawn) [TCMDC-140731] | 9.489%
Cc1c(C(=O)NCc2ccncc2)sc2nc(-c3cccc([N+](=O)[O-])c3)cn12 [TCMDC-124992] | -38.46%
CCc1ccc(CN2CCC(CNC(=O)c3cc(-c4cccc(Cl)c4)cs3)C2)cc1 (stereo not shown) [TCMDC-134434] | 86.46%
CCCCc1cc(NCc2ccncc2)nc(Nc2ccc(OC)cc2)n1 [TCMDC-134010] | -13.59%
ON=C1CCc2cc(-c3cc(-c4ccc(OC5CCNCC5)cc4)oc3-c3ccncc3)ccc21 [TCMDC-141381] | 91.63%
CCOc1ccc(-c2nonc2NC(=O)c2ccco2)cc1OCC [TCMDC-125197] | 3.347%
Cc1cccc2nc(-c3ccc(-c4ccc(CN5CCCC(O)C5)cc4)s3)[nH]c12.O=C(O)C(F)(F)F (stereo not shown) [TCMDC-133827] | -10.01%
O=C(NC1CCN(Cc2ccccc2O)C1)c1ccc(Cl)c(Cl)c1 (stereo not shown) [TCMDC-141737] | 3.103%
Cc1nc(C)c(-c2ccc(Oc3ccc(OC(F)(F)F)cc3)cc2)c(OC(=O)c2ccc(CN(C)C)cc2)c1Cl [TCMDC-137382] | 68.19%
CC(C)c1ccc2[nH]c(C(=O)NC3CCC(N4CCCc5ccc(C#N)cc5C4)CC3)cc2c1 (stereo not shown) [TCMDC-133503] | -23.75%
CC1(C)N=C(N)N=C(N)N1OCc1ccc2c(c1)OCO2 [TCMDC-131581] | 47.46%
CCCCOC(=O)NCCCC[C@H](NC(=O)OC(C)(C)C)C(=O)N[C@H](C(=O)OC(c1ccccc1)c1ccccc1)[C@H]1O[C@@H](n2ccc(=O)[nH]c2=O)[C@@H]2OC(C)(C)O[C@@H]21 [TCMDC-131947] | 9.174%
O=C(/C=C/c1ccc(C(F)(F)F)cc1)NCCCCCN1CCN(C(=O)Nc2ccc(Cl)c(Cl)c2)CC1 [TCMDC-136094] | -8.361%

Compound | % Inhibition
Fc1cc(Cl)ccc1Nc1ccnc2cc(-c3ccc(CN4CCSCC4)o3)ccc12 [TCMDC-138392] | 1.462%
COc1ccc(-c2cc(C(=O)Nc3ccc(CCCN(C)Cc4ccc(OC)c(OC)c4)cc3)c3ccccc3n2)cc1 [TCMDC-131848] | 47.44%
O=C(NC1CCN(Cc2ccccc2)CC1)c1cccc(Nc2nc(-c3ccccc3)cs2)c1 [TCMDC-136774] | 0.9462%
CCN(CCNC(=O)C1CCN(c2cc(-c3cccc(C)c3)ncn2)CC1)Cc1ccccc1 [TCMDC-124739] | 86.1%
Cc1cccc2[nH]c(-c3cccc(-c4cccc(NC(=O)c5ccc(C(N)=O)cc5)c4)c3)nc12 [TCMDC-132192] | -7.489%
O=C(NCCNc1nc(NCCNC(=O)Nc2ccccc2)c2ccc(=O)n(-c3c(F)cccc3F)c2n1)Nc1ccccc1 [TCMDC-136645] | 74.46%
O=C(/C=C/c1cc(C(F)(F)F)ccc1F)NC1CCC(CN2CCC(c3c[nH]c4ccccc34)CC2)CC1 (stereo not shown) [TCMDC-139855] | -4.527%
Cc1cc(NCCc2ccccc2)nc(/N=C(\N)Nc2cccc(Cl)c2)n1 [TCMDC-138364] | 54.32%
Nc1ncc(-c2ccc(F)c(Cl)c2)c(N)n1 [TCMDC-137296] | -16.29%
CCOC(=O)C(C)(C)Oc1ccc(C(=C2CC(C)(C)CC(C)(C)C2)c2ccc(O)cc2)cc1 [TCMDC-135525] | -61.64%
Cn1cnc(CCNC(=O)c2cccc(-c3cccc(-c4nc5cc(C(F)(F)F)ccc5[nH]4)c3)c2)c1 [TCMDC-132496] | 22.81%
CC(CCON1C(N)=NC(N)=NC1(C)C)c1ccc(Cl)c(Cl)c1 (stereo not shown) [TCMDC-123922] | 56.56%
CN(CCCCN)Cc1ccc(-c2ccc(Cl)cc2)cc1 [TCMDC-140123] | 92.64%
CN(CC(=O)N1CCN(S(=O)(=O)c2cccc(Cl)c2)CC1CN1CCCC1)c1ccc(Cl)c(Cl)c1 (stereo not shown) [TCMDC-136893] | 71.55%
COc1ccc(/N=[N+](\[O-])c2ccccc2/[N+]([O-])=N/c2ccc(OC)cc2)cc1 [TCMDC-131243] | -4.101%
COc1cc(Cc2c(C)nc3nc(N)nc(N)c3c2C)c(Br)c(OC)c1OC [TCMDC-137644] | 1.652%
Cn1nc(-c2cccc(CN[C@@H]3CCc4ccc(O)cc43)c2)c2cnc(NCCCN3CCCC3)nc21 [TCMDC-135035] | 59.7%
O=C(/C=C/c1ccc(Cl)c(Cl)c1)N1CCC(CN2CCC(c3c[nH]c4ncccc34)CC2)CC1 [TCMDC-139846] | 9.268%
CN1CCN(c2ccnc3ccc(NC(=O)Nc4ccc(Cl)cc4)cc23)CC1 [TCMDC-139322] | 28.3%
CCNc1cc(C(=O)N[C@@H](Cc2cccc(Cl)c2)[C@H](O)CNC(C)CCCC(C)C)cc(N2CCCCS2(=O)=O)c1 (stereo partly shown) [TCMDC-135225] | 15.74%
O=C(Nc1cccc(CCNCc2ccccc2)c1)Nc1cccc2ccccc12 [TCMDC-141912] | -6.517%
Cc1cccc2nc(-c3ccc(-c4ccc(CNCCc5ccncc5)cc4)cc3)[nH]c12.O=C(O)C(F)(F)F [TCMDC-132855] | 4.84%
COc1ccccc1/C=C/C(=O)N(C)C1CCN(CCCCCNC(=O)/C=C/c2ccc(Cl)c(Cl)c2)C1 (stereo not drawn) [TCMDC-139996] | 13.3%

Compound | % Inhibition
CS(=O)(=O)c1cccc2sc(N3CCN(C(=O)c4ccc([N+](=O)[O-])o4)CC3)nc12 [TCMDC-124930] | 105%
COc1cc(Cc2cnc(N)nc2N)c2c(c1OC)OC(C)(C)C=C2 [TCMDC-138038] | -2.785%
COc1cc(NC(=O)N2CCOC(CCN3CCC(c4ccccc4)CC3)(c3ccc(Cl)c(Cl)c3)C2)cc(OC)c1 (stereo not drawn) [TCMDC-135343] | -16.83%
O=C(NCc1ccc(Cl)c(Cl)c1)c1ccc(C2CCCN(Cc3ccc4nc[nH]c4c3)C2)cc1 (stereo not shown) [TCMDC-133068] | 0.7535%
Cc1ccc(NC(=O)c2cccc(C#N)c2)cc1-c1ccc(C(=O)Nc2ccncc2)cc1 [TCMDC-133697] | -8.671%
CNCCNCc1ccc(-c2ccc(-c3nc4c(C)cccc4[nH]3)cc2)cc1 [TCMDC-132837] | 80.14%
Cc1ccc(-c2cc(C(=O)Nc3ccc(S(=O)(=O)N4CC(C)OC(C)C4)cc3)[nH]n2)c(O)c1 (stereo not shown) [TCMDC-125180] | -20.62%
CC(C)NCc1ccc(-c2ccc(-c3nc4ccc(F)cc4[nH]3)cc2)cc1 [TCMDC-132740] | 14.26%
CN1CCCN(Cc2ccc(-c3ccc(NC(=O)c4cccc(C#N)c4)cc3)cc2)CC1 [TCMDC-132594] | -1.455%
COc1ccc(N2CCN(CCCCNC(=O)c3ccc(NC(=O)c4cc(C(F)(F)F)cc(C(F)(F)F)c4)cc3)CC2)c(OC)c1 [TCMDC-138227] | 7.888%
O=S(=O)(NCCN1CCCC1)c1ccc(-c2cccc(CNC3Cc4ccccc4C3)c2)cc1F [TCMDC-132221] | 86.87%
Cc1cc(N(CCN2CCCCC2)CCN2CCCCC2)nc(Nc2ccc(Cl)cc2)n1 [TCMDC-138002] | 37.36%
O=[N+]([O-])c1cccc(-n2nc(NCc3ccc(Cl)cc3)nc2-c2ccc(F)c(C(F)(F)F)c2)c1 [TCMDC-133541] | 77.17%
O=S(=O)(Nc1cc2c(cc1OCCCN1CCCCC1)CCNCC2)c1ccc(-c2ccc(Cl)cc2)cc1 [TCMDC-141753] | 106.2%
CCCCCCN1CCC(NCc2ccc(Cl)cc2)CC1 [TCMDC-141666] | 71.31%
Cc1nc(C)c(CC(=O)Nc2ccc(-c3cccc(-c4nc5c(C)cccc5[nH]4)c3)cc2)s1 [TCMDC-136998] | 88.79%
COc1ccc(Br)cc1/C=C/C(=O)Nc1ccc(C2CCCN(C)C2)cc1 (stereo not drawn) [TCMDC-133712] | 9.818%
CCc1c(CCNCCCCCCNCCc2ccc(Br)cc2)ccc(O)c1O [TCMDC-132044] | 115.9%
C=C(C)Cn1cc(C2CCN(CCCCNC(=O)c3sc(-c4ccc(Cl)cc4Cl)nc3CO)CC2)c2ccccc21 [TCMDC-138873] | -30.06%
C[C@H]1CN(Cc2cccc(-c3cc(CNC(=O)c4cccc(CC5CCN(C)CC5)c4)ccc3F)c2)CCN1C [TCMDC-136349] | 103.8%
CCOC(=O)c1ccc(NC(=O)Nc2ccc(Cn3ncc(N4CCCNCC4)c(Cl)c3=O)cc2)cc1 [TCMDC-133330] | -19%
